# In the supplement of paper PMC10981050:
# Where a name gives a salt, the structure may show the parent alone.
# System: MARIMO
# Assay: cell viability relative to vehicle control; higher = less cytotoxic
# Settings: 10 µM; SRSF2 genotype: SRSF2 P95H/wt
# Outline: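 Each screen used CRISPR-edited mutant and wild-type clones from four leukaemia lines. Compounds were acoustically dispensed at a single 10 µM dose, and CellTiter-Glo luminescence was read after 48 h with the supernatant first removed. Viability was analysed in Genedata Screener and given as percent of the on-plate vehicle control.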
row,Compound,cell viability [%]
1,CCN(Cc1ccncc1)C(=O)C(CO)c1ccccc1 (centres undefined) [Tropicamide],107
2,CN(C)C1CCN(C(=O)c2ccc(NC(=O)Nc3ccc(-c4nc(N5CCOCC5)nc(N5CCOCC5)n4)cc3)cc2)CC1,43.2
3,COc1cc2nc(N3CCN(C(=O)c4ccco4)CC3)nc(N)c2cc1OC [Prazosin HCl],96.8
4,O=C(c1cccc(Br)c1)N1CCC(N2CCCC2)CC1,92.3
5,CC(=O)Oc1ccc2c(c1)Oc1cc(OC(C)=O)ccc1C21OC(=O)c2cc(C(=O)ON3C(=O)CCC3=O)ccc21.CC(=O)Oc1ccc2c(c1)Oc1cc(OC(C)=O)ccc1C21OC(=O)c2ccc(C(=O)ON3C(=O)CCC3=O)cc21,98.1
6,CC1(C)S[C@@H]2[C@H](NC(=O)Cc3ccccc3)C(=O)N2[C@H]1C(=O)O [Penicillin G Sodium],98.5
7,CCOc1cc2ncc(C#N)c(Nc3ccc(F)c(Cl)c3)c2cc1NC(=O)/C=C/CN(C)C [Pelitinib (EKB-569)],5.88
8,CC(C)=CCC[C@](C)(O[C@@H]1O[C@H](CO)[C@@H](O)[C@H](O)[C@H]1O)[C@H]1CC[C@]2(C)[C@@H]1[C@H](O)C[C@@H]1[C@@]3(C)CC[C@H](O)C(C)(C)[C@@H]3[C@@H](O[C@@H]3O[C@H](CO)[C@@H](O)[C@H](O)[C@H]3O[C@@H]3O[C@@H](C)[C@H](O)[C@@H](O)[C@H]3O)C[C@]12C [Ginsenoside Re],99.2
9,C[C@H](CCC(=O)O)[C@H]1CC[C@H]2[C@@H]3[C@@H](O)C[C@@H]4C[C@H](O)CC[C@]4(C)[C@H]3CC[C@]12C [Ursodiol (Actigal Urso)],103
10,CCCCOc1nc(N)c2c(n1)N(Cc1cccc(CN3CCCC3)c1)CC(=O)N2,87
11,CCOC(=O)[C@H](CCc1ccccc1)N[C@@H](C)C(=O)N1Cc2cc(OC)c(OC)cc2C[C@H]1C(=O)O [Moexipril HCl],110
12,CS(=O)(=O)c1ccc(C2=C(c3ccccc3)C(=O)OC2)cc1 [Rofecoxib (Vioxx)],98.6
13,CN(CCOc1ccc(CC2SC(=O)NC2=O)cc1)c1ccccn1 (centres undefined) [Rosiglitazone HCl],102
14,Cc1cc(NC(=O)Nc2ccc(N(C)C)cc2)c2cc(F)cc(F)c2n1,98.3
15,CCN(CCCc1ccccc1)CCCc1ccccc1 [Alverine Citrate],69.5
16,COc1ccc(C2CC(=O)c3c(O)cc(OC4OC(COC5OC(C)C(O)C(O)C5O)C(O)C(O)C4O)cc3O2)cc1OC (centres undefined) [Methyl-Hesperidin],107
17,CNC(=O)CN1CCC(Oc2cc3c(Nc4cccc(Cl)c4F)ncnc3cc2OC)CC1,93.6
18,CC1OC(OC2C(CO)OC(OCC3OC(OC(=O)C45CCC(C)(C)CC4C4=CCC6C7(C)CCC(OC8OCC(O)C(O)C8O)C(C)(CO)C7CCC6(C)C4(C)CC5)C(O)C(O)C3O)C(O)C2O)C(O)C(O)C1O (centres undefined) [Hederacoside D],95.7
19,C=C[C@@H]1C[C@]1(NC(=O)[C@@H]1C[C@@H](Oc2ncc(OC)c3ccc(Cl)cc23)CN1C(=O)[C@@H](NC(=O)OC(C)(C)C)C(C)(C)C)C(=O)NS(=O)(=O)C1CC1 [Asunaprevir],103
20,C=C(Cc1ccccc1Cl)C(=O)OCC,107
21,O=C(O)C1=C(CSc2nnnn2CS(=O)(=O)O)CS[C@@H]2[C@H](NC(=O)[C@H](O)c3ccccc3)C(=O)N12 [Cefonicid sodium],97.2
22,Fc1ccc(Cl)cc1-c1nc(Nc2ccncc2)c2nccnc2n1,92.1
23,Cc1cccc(Nc2nc(-c3ccncc3)cs2)c1,49.3
24,COc1cc([C@H]2OC[C@H]3[C@@H]2CO[C@@H]3c2ccc(O[C@@H]3O[C@H](CO)[C@@H](O)[C@H](O)[C@H]3O)c(OC)c2)ccc1O[C@@H]1O[C@H](CO)[C@@H](O)[C@H](O)[C@H]1O [Pinoresinol diglucoside],105
25,C1=Cc2ccccc2Nc2ccccc21 [Iminostilbene],95.5
26,O=C(O)CSc1nnc(Br)n1-c1ccc(C2CC2)c2ccccc12 [Lesinurad],95.1
27,CCCCN(Cc1ccc(C(=O)NO)cc1)C(=O)Nc1ccccc1 [Nexturastat A],6.74
28,CC(C)c1cc2c(N3CCN(C4=NCC(C)(C)S4)CC3)ncnc2s1 [MI-3 (Menin-MLL Inhibitor)],75.4
29,Clc1ccc(CSC(Cn2ccnc2)c2ccc(Cl)cc2Cl)cc1 (centres undefined) [Sulconazole Nitrate],46.5
